Assay outcomes: PubChem, National Center for Advancing Translational Sciences (NCATS)
IDH1 R132H inh = qHTS for Inhibitors of mutant isocitrate dehydrogenase 1 (IDH1): qHTS; IDH1-R132H enzyme, NADPH consumption, diaphorase/resazurin fluorescence; Isocitrate dehydrogenase [NADP] cytoplasmic (Homo sapiens), O75874; Potency, µM (top dose mostly 76.6 µM), without a hit: at the top dose activity change, negative = inhibition, actives largely listed as inhibitors; 0.093% of 390,000 active; AID 602179, 2012; note: potency is the fitted concentration of half-maximal effect; % is set by controls: 0 for no effect and ±100 for the full control effect; nearly all actives have a fitted effect of over 65% in size
Target sequence (O75874 whole entry R132H, stated change not applied): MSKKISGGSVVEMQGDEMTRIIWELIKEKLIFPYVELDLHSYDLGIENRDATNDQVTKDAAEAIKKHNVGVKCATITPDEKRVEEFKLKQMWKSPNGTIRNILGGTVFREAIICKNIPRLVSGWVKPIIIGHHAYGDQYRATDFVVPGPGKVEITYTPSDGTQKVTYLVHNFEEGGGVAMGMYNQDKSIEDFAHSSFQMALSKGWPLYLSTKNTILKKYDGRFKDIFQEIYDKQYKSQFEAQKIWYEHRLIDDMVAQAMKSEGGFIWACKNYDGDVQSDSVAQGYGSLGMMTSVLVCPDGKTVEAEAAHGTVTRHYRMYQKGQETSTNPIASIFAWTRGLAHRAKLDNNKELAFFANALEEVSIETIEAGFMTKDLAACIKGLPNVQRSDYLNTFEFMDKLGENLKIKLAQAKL
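IDH1-R132H (0.5 ug/mL) preincubated 30 min with compound, then NADPH (0.016 mM) and alpha-KG (2 mM) added; 80 min at RT, pH 7.5. Remaining NADPH coupled via diaphorase/resazurin to fluorescence (540/590 nm); concentration-response curves normalized to no-enzyme control.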
Glioma ERSR ind = qHTS for Inducers of the Endoplasmic Reticulum Stress Response (ERSR) in Human Glioma: qHTS; AID 602332, 2012; 0.02% of 420,000 active; Potency, µM, for inactives: at the top dose activation, hits mostly activators; U87-MG GRP78 promoter luciferase reporter, 16 h; note: potency is the fitted concentration of half-maximal effect; series mostly up to about 76 µM; % of control where 0% means no effect; nearly all actives have a fitted effect of over 35% in size
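Stably transfected U87-MG human glioma cells carrying a GRP78-based luminescent sensor were seeded at 1000 cells/well, pin-dosed with compounds and incubated 16 h. Luciferase reagent was then added, and end-point luminescence was read after 10 min at room temperature.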
MmCpn inh = Inhibitors of TCP-1 ring complex (TRiC) of Methanococcus maripaludis (MmCpn): qHTS; Chaperonin Mm-Cpn (Methanococcus maripaludis); purified Mm-Cpn ATPase, ADP Transcreener TR-FRET; Potency, µM (titrated, usually from 76.9 µM), for inactives: top-dose activity, negative = inhibition, usual class: inhibitors; 0.031% of 330,000 active; AID 504842, 2011; note: potency is the fitted concentration of half-maximal effect; % is set by controls: 0 for no effect and ±100 for the full control effect; nearly all actives have a fitted effect of over 80% in size
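Reaction buffer contained 30 mM Tris pH 7.4, 100 mM KCl, 5 mM MgCl2 and 1 mM DTT. Mm-CPN (25 nM final) hydrolysed 10 uM ATP over 30 min at 37°C; ADP was read by HTRF.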
CCT chaperon mod = High-Throughput Screening for Modulators of Cytosolic Chaperonin Activity. activity change, % (test concentration not listed), hits read low. purified chaperonin ATPase assay, HTRF ADP detection, 30 min. 0.3% of 360,000 active; in the data active = activity change below about -30%; note: % is set by controls: 0 for no effect and ±100 for the full control effect
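TRiC at 40 or 20 nM final (batch-dependent) in 30 mM Tris pH 7.4, 100 mM KCl, 5 mM MgCl2, 1 mM DTT, with compound at single 76 uM and 10 uM ATP, 30 min at 37 deg C. ADP detected by HTRF Transcreener, 665/615 ratio.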
GLS inhibitor = qHTS for Inhibitors of Glutaminase (GLS) | 0.21% of 410,000 active | Potency, µM (series often up to 45.5 µM), without a hit: at the highest dose activity change, negative = inhibition, hits mostly inhibitors | GLS enzymatic activity, qHTS titration; note: potency is the fitted concentration of half-maximal effect; % is set by controls: 0 for no effect and ±100 for the full control effect
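Assay buffer: 45 mM KH2PO4 pH 8.2, 0.02% Tween-20. hKGA acts on L-glutamine (1 mM solution added); product glutamate is reported by an oxidase/peroxidase Amplex Red coupling, with fluorescence taken at baseline and 30 min.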
Akt phos inh = HTS Assay for Inhibitors of Akt Phophorylation: Primary Screen; Neuro2A IGF-stimulated pAkt S473 HTRF, 20 min; stronger effect = lower value; activity change, % for hits at 50 µM; 0.32% of 360,000 active; AID 651550, 2012; in the data active = activity change below about -80%; inconclusive = mostly about -51% to -80%; note: % is set by controls: 0 for no effect and ±100 for the full control effect
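Neuro2A cells (4,500/well, DMEM with 0.5% FBS) were treated with compound at a single 50 µM final concentration, stimulated with 6 nM IGF for 20 min at 37 °C, and lysed. Phospho-Akt Ser473 was read by HTRF as 665/615 ratio ×10^4.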
The depositor's hits bear a star. Rows were chosen to be rich in hits. Some 0.85% of all compounds tested hit in one or more screens of this group. Unless noted, calls come from the whole dose curve; as a rule, active = well fitted curve in the direction sought with a large enough effect; inconclusive = small, poorly fitted or top-dose-only effect, or another doubt; inactive = no such curve, though single readings can be large; an effect the other way counts as inactive or inconclusive.

`CCOC(=O)c1c(NC(=S)Nc2ccccc2)sc2c1CC(C)(C)SC2` gave IDH1 R132H inh 6.7%, Glioma ERSR ind -3.1%, MmCpn inh 50.1µM*, CCT chaperon mod 0.3, GLS inhibitor -21.5% and Akt phos inh inactive.
COc1ccc(C2=NS(=O)(=O)N(C)C(C(=O)N3CCC(C(N)=O)CC3)=C2)cc1 was read as IDH1 R132H inh -7.3%, Glioma ERSR ind -0.6%, MmCpn inh 0.2%, CCT chaperon mod -66.9*, GLS inhibitor -4.9% and Akt phos inh inactive.
For Cn1nnnc1Sc1ncnc2scc(-c3cc4ccccc4o3)c12 the results were Glioma ERSR ind -11.8%, MmCpn inh 39.8µM* and GLS inhibitor -7.6%.
For O=C1CCCC2=C1C(Cc1ccccc1)C1=C(CCCC1=O)O2 the results were IDH1 R132H inh 5.4%, Glioma ERSR ind -5.0%, MmCpn inh 1.4%, CCT chaperon mod -1.1, GLS inhibitor -2.2% and Akt phos inh -118.4%*.
For COc1ccc(OC)c(NC(=O)CN2C(=O)C3(OCCCO3)c3ccccc32)c1 the results were IDH1 R132H inh 4.3%, Glioma ERSR ind -4.3%, MmCpn inh -0.6%, CCT chaperon mod -4.6, GLS inhibitor -0.9% and Akt phos inh inactive.
`COc1cc(C2C(C(=O)c3ccco3)=C(O)C(=O)N2c2cc(C)on2)cc(Br)c1O` (configuration not stated) gave IDH1 R132H inh 8.4%, Glioma ERSR ind 4.7%, MmCpn inh -1.8%, CCT chaperon mod 1.5, GLS inhibitor 47.6% and Akt phos inh -114.9%*.
NC1(C(=O)O)CC1 was read as IDH1 R132H inh 8.1%, Glioma ERSR ind -2.9%, CCT chaperon mod -2.6, GLS inhibitor -1.3% and Akt phos inh inactive.
`CCCCN(C(=O)c1cc(CN2C(=O)c3ccccc3C2=O)ccc1OC)c1c(N)n(CC(C)C)c(=O)[nH]c1=O` gave IDH1 R132H inh -8.6%, Glioma ERSR ind -3.3%, CCT chaperon mod -83.7*, GLS inhibitor 3.4% and Akt phos inh inactive.
For Cc1ccc(C(=O)NCCc2nnc3n2CCN(Cc2cc(C)cc(C)c2)CC3)cc1 the results were Glioma ERSR ind -0.8%.
Screening Cc1ccc(C)c(CSc2nnc([C@@H]3CCCN3)o2)c1 returned IDH1 R132H inh -3.7%, Glioma ERSR ind -0.6%, MmCpn inh 2.7%, CCT chaperon mod -0.3, GLS inhibitor 14.7% and Akt phos inh inactive.
`O=C(N/N=C/c1c[nH]c2ccccc12)c1ccccc1` gave IDH1 R132H inh -0.7%, Glioma ERSR ind -0.8%, MmCpn inh 0.0%, CCT chaperon mod -0.8, GLS inhibitor 0.4% and Akt phos inh inactive.
For CC1(C(=O)O)CC(C)(C(=O)O)CC(C)(C(=O)O)C1 (configuration not stated) the results were IDH1 R132H inh 2.9%, Glioma ERSR ind -4.1%, MmCpn inh -1.7%, CCT chaperon mod -2.0, GLS inhibitor 5.6% and Akt phos inh -119.1%*.
`O=C(Cn1cnc2ccccc2c1=O)Nc1ccccc1N1CCOCC1` gave IDH1 R132H inh -1.9%, Glioma ERSR ind 0.7%, MmCpn inh -0.8%, CCT chaperon mod -75.2*, GLS inhibitor -6.4% and Akt phos inh inactive.
`C=C(C)C(=O)Nc1cccc(C2=NOC3(C2)C[C@@H](C(N)=O)N(C(=O)/C=C/C=C/C)C3)c1` (some centres not stated) gave IDH1 R132H inh -13.9%, Glioma ERSR ind -4.5%, MmCpn inh -12.7%, CCT chaperon mod -1.2, GLS inhibitor 11.2µM* and Akt phos inh inactive.
